Source: PubChem BioAssay AID1159580 (chemical genetic matrix, 2015)
Values joined by “and” are separate entries in the source; they are usually repeats but may differ in a detail not shown here. Equal entries are not always repeated. Hit rate of the full screen: of about 5,500 compounds, about 2,000 (36%) were called active. Inconclusive results (about 18%) are left out. No stated cut-off is given here; in the data, active means normalized growth mostly below about 0.91 (no sharp cut-off); inconclusive means no clear call, values can overlap the other calls; inactive means mostly above about 0.92. The list shows a part of the results.

Experiment: chemical genetic growth profiling, strain panel (AID 1159580);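 further: tested at 20 µM; growth read once vehicle control cultures reached saturation at 30 °C; 1 = growth at the plate median or of vehicle wells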
Details: growth OD
[1] = S. cerevisiae deletion strains, locus YAL013W, strain DEP1, stronger effect = lower value
[2] = S. cerevisiae deletion strains, locus YNL153C, strain GIM3, stronger effect = lower value
[3] = S. cerevisiae deletion strains, locus YPL241C, strain CIN2, stronger effect = lower value

Measured: normalized growth

CC1CCN=C(N)S1 (stereo unspecified)
inactive: [1] 0.997 | S. cerevisiae deletion strains, locus YAL040C, strain CLN3, stronger effect = lower value 0.98 | S. cerevisiae deletion strains, locus YER002W, strain NOP16, stronger effect = lower value 1 | [2] 0.947 | S. cerevisiae deletion strains, locus YNL175C, strain NOP13, stronger effect = lower value 0.991 | S. cerevisiae deletion strains, locus YNL197C, strain WHI3, stronger effect = lower value 0.99 | S. cerevisiae deletion strains, locus YNL224C, strain SQS1, stronger effect = lower value 1.02 | S. cerevisiae deletion strains, locus YOR083W, strain WHI5 (second series), stronger effect = lower value 0.962 | [3] 0.978

CCC(C(N)=O)c1ccccc1 (stereo unspecified)
inactive: [1] 1.02 | S. cerevisiae deletion strains, locus YBR021W, strain FUR4, stronger effect = lower value 1.04 | S. cerevisiae deletion strains, locus YBR229C, strain ROT2, stronger effect = lower value 0.999 | S. cerevisiae deletion strains, locus YCL029C, strain bik1, stronger effect = lower value 0.992 | S. cerevisiae deletion strains, locus YDL035C, strain GPR1, stronger effect = lower value 1.03 | S. cerevisiae deletion strains, locus YDL074C, strain BRE1, stronger effect = lower value 1.04 | S. cerevisiae deletion strains, locus YDL101C, strain DUN1, stronger effect = lower value 1.01 | S. cerevisiae deletion strains, locus YDL134C, strain PPH21, stronger effect = lower value 1 | S. cerevisiae deletion strains, locus YDL185W, strain tfp1, stronger effect = lower value 0.997 | S. cerevisiae deletion strains, locus YDL192W, strain arf1, stronger effect = lower value 1 | S. cerevisiae deletion strains, locus YDR101C, strain arx1, stronger effect = lower value 0.986 | S. cerevisiae deletion strains, locus YDR150W, strain NUM1, stronger effect = lower value 1 | S. cerevisiae deletion strains, locus YDR162C, strain NBP2, stronger effect = lower value 1.03 | S. cerevisiae deletion strains, locus YDR318W, strain mcm21, stronger effect = lower value 0.998 | S. cerevisiae deletion strains, locus YDR388W, stronger effect = lower value 0.999 | S. cerevisiae deletion strains, locus YDR502C, strain sam2, stronger effect = lower value 1.01 | S. cerevisiae deletion strains, locus YEL061C, strain CIN8, stronger effect = lower value 1.02 | S. cerevisiae deletion strains, locus YER110C, stronger effect = lower value 0.987 | S. cerevisiae deletion strains, locus YER155C, strain BEM2, stronger effect = lower value 0.998 | S. cerevisiae deletion strains, locus YER167W, strain BCK2, stronger effect = lower value 1.01 | S. cerevisiae deletion strains, locus YGL078C, strain dbp3, stronger effect = lower value 1 | S. cerevisiae deletion strains, locus YGL086W, strain mad1, stronger effect = lower value 0.997 | S. cerevisiae deletion strains, locus YGL248W, strain PDE1, stronger effect = lower value 1 | S. cerevisiae deletion strains, locus YGR078C, strain PAC10, stronger effect = lower value 1.03 | S. cerevisiae deletion strains, locus YGR135W, strain pre9, stronger effect = lower value 1 | S. cerevisiae deletion strains, locus YGR229C, strain SMI1, stronger effect = lower value 1.01 | S. cerevisiae deletion strains, locus YGR252W, strain gcn5, stronger effect = lower value 1.11 | S. cerevisiae deletion strains, locus YHR030C, strain SLT2, stronger effect = lower value 1.01 and 0.954 | S. cerevisiae deletion strains, locus YHR079C, strain IRE1 (second series), stronger effect = lower value 0.99 | S. cerevisiae deletion strains, locus YHR079C, strain IRE1, stronger effect = lower value 0.992 | S. cerevisiae deletion strains, locus YHR094C, strain hxt1, stronger effect = lower value 0.982 | S. cerevisiae deletion strains, locus YHR129C, strain ARP1, stronger effect = lower value 1 | S. cerevisiae deletion strains, locus YHR200W, strain rpn10, stronger effect = lower value 1.01 | S. cerevisiae deletion strains, locus YIL066C, strain RNR3, stronger effect = lower value 1.01 | S. cerevisiae deletion strains, locus YIL073C, strain SPO22, stronger effect = lower value 0.946 | S. cerevisiae deletion strains, locus YIL125W, strain kgd1, stronger effect = lower value 1.01 | S. cerevisiae deletion strains, locus YIR030C, strain dcg1, stronger effect = lower value 0.998 | S. cerevisiae deletion strains, locus YJL095W, strain BCK1, stronger effect = lower value 1.03 and 0.98 | S. cerevisiae deletion strains, locus YJL134W, strain LCB3, stronger effect = lower value 1.01 | S. cerevisiae deletion strains, locus YJL168C, strain set2, stronger effect = lower value 0.981 | S. cerevisiae deletion strains, locus YJL187C, strain SWE1 (second series), stronger effect = lower value 1.01 | S. cerevisiae deletion strains, locus YJR043C, strain POL32, stronger effect = lower value 1.04 | S. cerevisiae deletion strains, locus YJR066W, strain TOR1, stronger effect = lower value 0.899 | S. cerevisiae deletion strains, locus YJR075W, strain HOC1, stronger effect = lower value 1.01 | S. cerevisiae deletion strains, locus YKL009W, strain mrt4, stronger effect = lower value 1.02 | S. cerevisiae deletion strains, locus YKL068W, stronger effect = lower value 0.998 | S. cerevisiae deletion strains, locus YKL085W, strain MDH1 (second series), stronger effect = lower value 1 | S. cerevisiae deletion strains, locus YKL085W, strain MDH1, stronger effect = lower value 1 | S. cerevisiae deletion strains, locus YKL190W, strain CNB1, stronger effect = lower value 1.02 | S. cerevisiae deletion strains, locus YKR001C, strain vps1, stronger effect = lower value 0.989 | S. cerevisiae deletion strains, locus YLR039C, strain RIC1, stronger effect = lower value 1.04 | S. cerevisiae deletion strains, locus YLR058C, strain SHM2, stronger effect = lower value 1.01 | S. cerevisiae deletion strains, locus YLR102C, strain apc9, stronger effect = lower value 0.983 | S. cerevisiae deletion strains, locus YLR113W, strain HOG1, stronger effect = lower value 1.01 | S. cerevisiae deletion strains, locus YLR262C, strain YPT6, stronger effect = lower value 1.04 | S. cerevisiae deletion strains, locus YLR268W, strain sec22, stronger effect = lower value 1.01 | S. cerevisiae deletion strains, locus YLR330W, strain CHS5, stronger effect = lower value 1.01 | S. cerevisiae deletion strains, locus YLR342W, strain FKS1 (second series), stronger effect = lower value 1.02 | S. cerevisiae deletion strains, locus YLR371W, strain rom2, stronger effect = lower value 0.984 | S. cerevisiae deletion strains, locus YLR418C, strain cdc73, stronger effect = lower value 1.06 | S. cerevisiae deletion strains, locus YML016C, strain PPZ1, stronger effect = lower value 1.01 | S. cerevisiae deletion strains, locus YML032C, strain rad52, stronger effect = lower value 1.01 | S. cerevisiae deletion strains, locus YML124C, strain tub3, stronger effect = lower value 0.994 | S. cerevisiae deletion strains, locus YMR078C, strain ctf18, stronger effect = lower value 0.996 | S. cerevisiae deletion strains, locus YMR223W, strain ubp8, stronger effect = lower value 0.986 | S. cerevisiae deletion strains, locus YMR263W, strain SAP30, stronger effect = lower value 1.02 | S. cerevisiae deletion strains, locus YMR307W, strain GAS1, stronger effect = lower value 1.1 | S. cerevisiae deletion strains, locus YNL067W, strain RPL9B, stronger effect = lower value 1.04 | S. cerevisiae deletion strains, locus YNL128W, strain TEP1, stronger effect = lower value 1.02 | [2] 1.01 | S. cerevisiae deletion strains, locus YNL183C, strain NPR1, stronger effect = lower value 0.903 | S. cerevisiae deletion strains, locus YNL233W, strain BNI4, stronger effect = lower value 1.01 | S. cerevisiae deletion strains, locus YNL250W, strain rad50, stronger effect = lower value 1 | S. cerevisiae deletion strains, locus YNL271C, strain bni1, stronger effect = lower value 1 | S. cerevisiae deletion strains, locus YNL298W, strain CLA4, stronger effect = lower value 1.01 | S. cerevisiae deletion strains, locus YNL307C, strain MCK1, stronger effect = lower value 1.01 | S. cerevisiae deletion strains, locus YNL322C, strain KRE1, stronger effect = lower value 1.01 | S. cerevisiae deletion strains, locus YNR052C, strain pop2, stronger effect = lower value 0.984 | S. cerevisiae deletion strains, locus YOL006C, strain TOP1, stronger effect = lower value 1.06 | S. cerevisiae deletion strains, locus YOL012C, strain htz1 1.05 | S. cerevisiae deletion strains, locus YOL147C, strain pex11, stronger effect = lower value 0.988 | S. cerevisiae deletion strains, locus YOR061W, strain CKA2, stronger effect = lower value 1.01 | S. cerevisiae deletion strains, locus YOR069W, strain VPS5, stronger effect = lower value 1.01 | S. cerevisiae deletion strains, locus YOR136W, strain idh2, stronger effect = lower value 1 | S. cerevisiae deletion strains, locus YOR144C, strain elg1, stronger effect = lower value 0.997 | S. cerevisiae deletion strains, locus YOR184W, strain ser1, stronger effect = lower value 1 | S. cerevisiae deletion strains, locus YOR231W, strain MKK1, stronger effect = lower value 0.95 | S. cerevisiae deletion strains, locus YOR316C, strain cot1, stronger effect = lower value 0.988 | S. cerevisiae deletion strains, locus YPL055C, strain LGE1, stronger effect = lower value 1.05 | [3] 1.01 | S. cerevisiae deletion strains, locus YPL256C, strain CLN2, stronger effect = lower value 0.962 | S. cerevisiae deletion strains, locus YPR119W, strain clb2, stronger effect = lower value 0.986 | S. cerevisiae deletion strains, locus YPR141C, strain kar3, stronger effect = lower value 1.01 | S. cerevisiae deletion strains, locus YPR163C, strain tif3, stronger effect = lower value 0.999 | S. cerevisiae deletion strains, locus YPR167C, strain met16, stronger effect = lower value 0.999 | S. cerevisiae deletion strains, strain wtn01, stronger effect = lower value 1 | S. cerevisiae strains, strain wild type, stronger effect = lower value 1.01
